Active and inactive are the calls of the source. A call without a number means that no potency is given here. The call rests on the fitted dose curve; in most records, active means well fitted activation curve with a large enough effect; inconclusive means small, poorly fitted or top-dose-only effect; inactive means no such curve, though single readings can be large or run the other way.
Test: Confirmatory qHTS for Identification of Small Molecule Activators of Huntingtin-Antisense Promoter Activity
Settings: HEK293 HTT-AS promoter firefly luciferase reporter, 24 h; series mostly up to 57.5 µM
Summary of the method: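 2,500 luciferase reporter HEK293 cells/well; 24 h culture; cpds up to 57.5 uM final, PTC124 50 uM ctrl; 24 h, 37C; Dual-Glo FLuc reagent, 10 min RT; lum. Norm.: vehicle 0%, zero RLU -100%.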
Potency means the concentration at half of the fitted maximal effect.

Row | SMILES | Potency
1 | CN(C)S(=O)(=O)c1ccc(C(=O)NCCSc2c(-c3ccc(Br)cc3)[nH]c3ccccc23)cc1 | inactive
2 | Cc1[nH]c2ccccc2c1CCNCc1ccc(C=CC(=O)NO)cc1 | 1900 nM (active)
3 | COc1ccccc1NC(=O)c1ccc(-c2nc(COc3ccc(C)cc3)c(C)o2)cc1 | inactive
4 | CO[C@H]1C=CC=C(C)C(=O)NC2=CC(=O)C(NCCN(C)C)=C(C[C@@H](C)C[C@H](OC)[C@@H](O)[C@@H](C)C=C(C)[C@@H]1OC(N)=O)C2=O | inactive
5 | CC(=O)N1CCCc2cc(S(=O)(=O)N(C)CC(=O)Nc3ccc(F)cc3Cl)ccc21 | inactive
6 | Cc1oc(-c2ccc(C(=O)NCc3ccccc3F)cc2)nc1COc1ccccc1 | inactive
7 | COc1ccc(Cl)cc1NC(=O)CSc1nccn1-c1ccc(Cl)cc1 | inactive
8 | O=C(CSc1nccn1Cc1ccco1)Nc1cc(C(F)(F)F)ccc1Cl | inactive
9 | COc1ccc(NC(=O)c2ccc(-c3nc(CSc4ccccc4)c(C)o3)cc2)cc1OC | inactive
10 | COc1cccc(C(=O)NCCSc2c(-c3ccc(F)cc3)[nH]c3ccccc23)c1OC | inactive
11 | CSc1ncc(Cl)c(C(=O)Nc2ccc(S(=O)(=O)N3CCC(C)CC3)cc2)n1 | inactive
12 | COc1ccc2sc(N(Cc3cccnc3)C(=O)c3ccc4c(c3)OCCO4)nc2c1 | inactive
13 | Cc1cc(C)c(S(=O)(=O)NCCc2sc3nc(-c4ccc(F)cc4)nn3c2C)c(C)c1 | inactive
14 | COc1ccc(-n2c(-c3ccco3)nc3c(cnn3-c3ccc(Cl)cc3)c2=O)cc1 | inactive
15 | COc1ccc(NC(=O)CN2C(=O)C(C)(C)c3ccccc32)cc1Cl | inactive
16 | O=c1[nH]c2ccc(NCc3ccc(-c4ccccc4)o3)cc2[nH]1 | inactive
17 | CC=C1NC(=O)[C@H]2CSSCCC=C[C@H](CC(=O)N[C@H](C(C)C)C(=O)N2)OC(=O)[C@H](C(C)C)NC1=O | inactive
18 | CCOC(=O)C1CCN(C(=O)Cn2c(-c3cccs3)cc3cc(Cl)ccc32)CC1 | inactive
19 | Cc1ccc(-n2ncc3c(N(C)Cc4ccccc4)ncnc32)cc1 | 213 nM (active)
20 | O=C(NCc1ccc(Cl)cc1)C1CCN(S(=O)(=O)c2ccc3c(c2)CCCN3C(=O)C2CCC2)CC1 | inactive

Row | SMILES | Potency
21 | Cc1ccccc1C(=O)NCc1ccc2c(c1)CCN2C(=O)c1ccccc1 | inactive
22 | COc1cc(Br)c(C2CC(=O)Nc3cc4c(cc32)OCCO4)cc1OC (centres undefined) | inactive
23 | CCN(C(=O)c1oc2ccc(S(=O)(=O)N3CCCCCC3)cc2c1C)c1ccccc1 | inactive
24 | CCN(c1ccccc1)S(=O)(=O)c1cc(C(=O)Nc2ccc(Br)cc2)ccc1F | inactive
25 | CCc1ccc(CNC(=O)Cn2ccc3cc(S(=O)(=O)N4CCCCCC4)ccc32)cc1 | inactive
26 | Cc1ccc(CN2CCCn3nc(C(=O)NCc4cc(C)ccc4C)cc3C2=O)cc1 | inactive
27 | O=C(Nc1ccc(F)cc1)C1CCN(S(=O)(=O)c2ccc3c(c2)CCCN3C(=O)C2CCC2)CC1 | inactive
28 | CC(=O)N1CCCc2cc(S(=O)(=O)N(C)CC(=O)Nc3cccc(Cl)c3C)ccc21 | inactive
29 | COc1ccc(C(=O)Nc2cccc(-c3cn4ccsc4n3)c2)c(OC)c1 | 13500 nM (active)
30 | O=C(Nc1cc(Cl)cc(Cl)c1)c1ccc(F)c(S(=O)(=O)N2CCc3ccccc32)c1 | inactive
31 | COc1ccc(Cn2c(CO)cnc2SCc2ccc(F)cc2)cc1 | inactive
32 | Cc1cccc(Nc2nc(Nc3cccc(C)c3)nc(N3CCOCC3)n2)c1 | inactive
33 | CCN(Cc1ccccc1)C(=O)C1CCC(CNS(=O)(=O)c2ccc3c(c2)CCCC(=O)N3)CC1 (centres undefined) | inactive
34 | COc1ccc(OC2CCN(S(=O)(=O)c3ccc(OC)cc3)CC2)cc1 | inactive
35 | COc1ccc(CCNC(=O)c2cc3sccc3n2Cc2ccc(Cl)cc2)cc1OC | inactive
36 | Fc1ccc(N2CCN(c3ncnc4c3nc3n4CCCCC3)CC2)cc1 | inactive
37 | COc1ccccc1C(=O)Nc1nnc(SCc2cc(=O)c3ccccc3[nH]2)s1 | inactive
38 | COc1ccc(CC(=O)Nc2ccc(-c3nc4ccccc4s3)cc2Cl)cc1OC | inactive
39 | COc1ccc(C)cc1NC(=O)Cn1c(=O)cc(C)c2c(C)nn(C)c21 | inactive

From PubChem BioAssay AID1508622 (National Center for Advancing Translational Sciences (NCATS), 2021)
